Test results as given in PubChem BioAssay AID1159580 (chemical genetic matrix, 2015).
Where “and” joins values, the source holds several entries; their conditions need not be identical. Identical values can stand only once. Hit rate of the full screen: of about 5,500 compounds, about 2,000 (36%) were called active. Inconclusive results (about 18%) are left out. Cut-off read from the data, not from the text of the source: active = normalized growth mostly below about 0.91 (no sharp cut-off); inconclusive = no clear call, values can overlap the other calls; inactive = mostly above about 0.92. This is one part of the list.

Assay: chemical genetic growth profiling, strain panel (AID 1159580);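 note: tested at 20 µM; growth read once vehicle control cultures reached saturation at 30 °C; 1 = growth at the plate median or of vehicle wells; lower values mean less growth of the strain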
Settings: growth OD

Measured: normalized growth

CC(C)NCC(O)COc1cccc2[nH]ccc12 (stereo not given)
inactive: S. cerevisiae deletion strains, locus YJR075W, strain HOC1, active compounds read low 1.01 | S. cerevisiae deletion strains, locus YKL009W, strain mrt4, active compounds read low 0.966 | S. cerevisiae deletion strains, locus YKL068W, active compounds read low 0.984 | S. cerevisiae deletion strains, locus YKL085W, strain MDH1 (second series), active compounds read low 0.968 | S. cerevisiae deletion strains, locus YKL085W, strain MDH1, active compounds read low 0.968 | S. cerevisiae deletion strains, locus YKL160W, strain elf1, active compounds read low 1 | S. cerevisiae deletion strains, locus YKL190W, strain CNB1, active compounds read low 0.993 | S. cerevisiae deletion strains, locus YKR001C, strain vps1, active compounds read low 0.988 | S. cerevisiae deletion strains, locus YKR026C, strain gcn3, active compounds read low 0.966 | S. cerevisiae deletion strains, locus YKR091W, strain srl3, active compounds read low 0.992 | S. cerevisiae deletion strains, locus YLL026W, active compounds read low 0.983 | S. cerevisiae deletion strains, locus YLL041C, strain sdh2, active compounds read low 0.983 | S. cerevisiae deletion strains, locus YLR027C, strain aat2, active compounds read low 0.985 | S. cerevisiae deletion strains, locus YLR039C, strain RIC1, active compounds read low 0.962 | S. cerevisiae deletion strains, locus YLR058C, strain SHM2, active compounds read low 0.996 | S. cerevisiae deletion strains, locus YLR102C, strain apc9, active compounds read low 0.988 | S. cerevisiae deletion strains, locus YLR113W, strain HOG1, active compounds read low 0.987 | S. cerevisiae deletion strains, locus YLR221C, strain rsa3, active compounds read low 0.994 | S. cerevisiae deletion strains, locus YLR258W, strain gsy2, active compounds read low 0.981 | S. cerevisiae deletion strains, locus YLR262C, strain YPT6 (second series), active compounds read low 0.994 | S. cerevisiae deletion strains, locus YLR262C, strain YPT6, active compounds read low 0.966 | S. cerevisiae deletion strains, locus YLR268W, strain sec22, active compounds read low 0.953 | S. cerevisiae deletion strains, locus YLR320W, strain mms22, active compounds read low 0.977 | S. cerevisiae deletion strains, locus YLR330W, strain CHS5, active compounds read low 0.978 | S. cerevisiae deletion strains, locus YLR342W, strain FKS1 (second series), active compounds read low 0.994 | S. cerevisiae deletion strains, locus YLR342W, strain FKS1, active compounds read low 0.996 | S. cerevisiae deletion strains, locus YLR357W, strain rsc2, active compounds read low 0.952 | S. cerevisiae deletion strains, locus YLR370C, strain arc18, active compounds read low 0.974 | S. cerevisiae deletion strains, locus YLR371W, strain rom2, active compounds read low 0.97 | S. cerevisiae deletion strains, locus YLR384C, strain iki3, active compounds read low 0.992 | S. cerevisiae deletion strains, locus YLR418C, strain cdc73, active compounds read low 1 | S. cerevisiae deletion strains, locus YML016C, strain PPZ1, active compounds read low 0.995 | S. cerevisiae deletion strains, locus YML032C, strain rad52, active compounds read low 0.984 | S. cerevisiae deletion strains, locus YML120C, strain ndi1, active compounds read low 0.976 | S. cerevisiae deletion strains, locus YML124C, strain tub3, active compounds read low 0.989 | S. cerevisiae deletion strains, locus YMR058W, strain fet3, active compounds read low 0.977 | S. cerevisiae deletion strains, locus YMR078C, strain ctf18, active compounds read low 0.981 | S. cerevisiae deletion strains, locus YMR125W, strain sto1, active compounds read low 0.953 | S. cerevisiae deletion strains, locus YMR129W, active compounds read low 0.974 | S. cerevisiae deletion strains, locus YMR205C, strain PFK2, active compounds read low 0.968 | S. cerevisiae deletion strains, locus YMR223W, strain ubp8, active compounds read low 1.03 | S. cerevisiae deletion strains, locus YMR231W, strain pep5, active compounds read low 0.984 | S. cerevisiae deletion strains, locus YMR263W, strain SAP30, active compounds read low 0.985 and 1 and 0.998 | S. cerevisiae deletion strains, locus YMR307W, strain GAS1, active compounds read low 1 and 0.998 | S. cerevisiae deletion strains, locus YNL067W, strain RPL9B, active compounds read low 0.992 | S. cerevisiae deletion strains, locus YNL071W, strain lat1, active compounds read low 0.982 | S. cerevisiae deletion strains, locus YNL128W, strain TEP1, active compounds read low 0.986 | S. cerevisiae deletion strains, locus YNL153C, strain GIM3, active compounds read low 1.01 | S. cerevisiae deletion strains, locus YNL175C, strain NOP13, active compounds read low 0.995 and 1.02 | S. cerevisiae deletion strains, locus YNL183C, strain NPR1, active compounds read low 0.955 | S. cerevisiae deletion strains, locus YNL197C, strain WHI3, active compounds read low 0.986 and 1.02 | S. cerevisiae deletion strains, locus YNL209W, strain ssb2, active compounds read low 0.99 | S. cerevisiae deletion strains, locus YNL224C, strain SQS1, active compounds read low 0.992 and 0.996 | S. cerevisiae deletion strains, locus YNL233W, strain BNI4, active compounds read low 0.995 | S. cerevisiae deletion strains, locus YNL248C, strain rpa49, active compounds read low 1 | S. cerevisiae deletion strains, locus YNL250W, strain rad50, active compounds read low 0.986 | S. cerevisiae deletion strains, locus YNL271C, strain bni1, active compounds read low 0.993 | S. cerevisiae deletion strains, locus YNL298W, strain CLA4, active compounds read low 0.977 | S. cerevisiae deletion strains, locus YNL307C, strain MCK1, active compounds read low 0.982 | S. cerevisiae deletion strains, locus YNL322C, strain KRE1 (second series), active compounds read low 0.994 | S. cerevisiae deletion strains, locus YNL322C, strain KRE1, active compounds read low 0.995 and 0.991 and 1.02 | S. cerevisiae deletion strains, locus YNR049C, strain mso1, active compounds read low 0.975 | S. cerevisiae deletion strains, locus YNR052C, strain pop2, active compounds read low 0.967 | S. cerevisiae deletion strains, locus YOL006C, strain TOP1, active compounds read low 1.04 | S. cerevisiae deletion strains, locus YOL012C, strain htz1 0.915 | S. cerevisiae deletion strains, locus YOL147C, strain pex11, active compounds read low 0.992 | S. cerevisiae deletion strains, locus YOR001W, strain rrp6, active compounds read low 0.994 | S. cerevisiae deletion strains, locus YOR061W, strain CKA2, active compounds read low 0.996 | S. cerevisiae deletion strains, locus YOR069W, strain VPS5, active compounds read low 0.991 | S. cerevisiae deletion strains, locus YOR070C, strain gyp1, active compounds read low 0.981 | S. cerevisiae deletion strains, locus YOR080W, strain dia2, active compounds read low 0.983 | S. cerevisiae deletion strains, locus YOR083W, strain WHI5 (second series), active compounds read low 1.02 and 0.995 | S. cerevisiae deletion strains, locus YOR083W, strain WHI5, active compounds read low 1.01 | S. cerevisiae deletion strains, locus YOR106W, strain vam3, active compounds read low 1 | S. cerevisiae deletion strains, locus YOR136W, strain idh2, active compounds read low 0.995 | S. cerevisiae deletion strains, locus YOR144C, strain elg1, active compounds read low 0.992 | S. cerevisiae deletion strains, locus YOR184W, strain ser1, active compounds read low 0.988 | S. cerevisiae deletion strains, locus YOR231W, strain MKK1, active compounds read low 1 | S. cerevisiae deletion strains, locus YOR265W, strain rbl2, active compounds read low 0.982 | S. cerevisiae deletion strains, locus YOR270C, strain vph1, active compounds read low 0.973 | S. cerevisiae deletion strains, locus YOR290C, strain snf2, active compounds read low 0.963 | S. cerevisiae deletion strains, locus YOR316C, strain cot1, active compounds read low 0.98 | S. cerevisiae deletion strains, locus YPL051W, strain arl3, active compounds read low 0.996 | S. cerevisiae deletion strains, locus YPL055C, strain LGE1, active compounds read low 1.01 and 0.998 | S. cerevisiae deletion strains, locus YPL078C, strain atp4, active compounds read low 0.989 | S. cerevisiae deletion strains, locus YPL106C, strain sse1, active compounds read low 0.979 | S. cerevisiae deletion strains, locus YPL240C, strain hsp82, active compounds read low 0.98 | S. cerevisiae deletion strains, locus YPL241C, strain CIN2, active compounds read low 0.991 and 0.996 | S. cerevisiae deletion strains, locus YPL256C, strain CLN2, active compounds read low 0.99 | S. cerevisiae deletion strains, locus YPR119W, strain clb2, active compounds read low 0.981 | S. cerevisiae deletion strains, locus YPR141C, strain kar3, active compounds read low 0.993 | S. cerevisiae deletion strains, locus YPR163C, strain tif3, active compounds read low 0.984 | S. cerevisiae deletion strains, locus YPR167C, strain met16, active compounds read low 0.977 | S. cerevisiae deletion strains, strain wtn01, active compounds read low 0.985 | S. cerevisiae strains, strain wild type, active compounds read low 1
